Measurements as given in PubChem BioAssay (Tox21).
Records with an inconclusive call do not appear. Entries that show only a call come without a potency. Active and inactive are the calls of the source. Unless noted, calls come from the whole dose curve; as a rule, active = well fitted curve in the direction sought with a large enough effect in the repeat runs; inconclusive = weak or mixed curves; inactive = no such curve, though single readings can be large; an effect the other way counts as inactive or inconclusive.

Tests used:
[1] = qHTS assay to identify small molecule antagonists of the thyroid receptor (TR) signaling pathway - cell viability counter screen (AID 743064); note: nearly all actives have a fitted effect of over 50% in size
Method in brief: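 CellTiter-Fluor readout, 30 min at 37 °C/5% CO2, following 23.5 h incubation of GH3.TRE-Luc cells with test compound and 1 nM T3 (final).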

[2] = system: thyroid hormone receptor (rat, GH3 cells); assay: qHTS assay to identify small molecule agonists of the thyroid receptor (TR) signaling pathway (AID 743066; calls by dose curve)
[3] = target: Estrogen receptor (Homo sapiens) (UniProt P03372); assay: qHTS assay to identify small molecule antagonists of the estrogen receptor alpha (ER-alpha) signaling pathway (AID 743069; active = well fitted curve in the direction sought with a large enough effect in the signal ratio in the repeat runs, not every such curve was filed as active; the % refers to the signal ratio)
Method in brief: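 ER-alpha-UAS-bla GripTite HEK293 line; 2% charcoal-stripped FBS overnight; plated, 4 hr 37C/5% CO2; cpd in DMSO + 17beta-estradiol, 18 hr 37C; LiveBLAzer B/G FRET substrate 2 hr RT; fluorescence intensity.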

[4] = target: Estrogen receptor (Homo sapiens) (UniProt P03372); assay: qHTS assay to identify small molecule agonists of the estrogen receptor alpha (ER-alpha) signaling pathway (AID 743075; calls by dose curve;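 note: HEK293 GripTite cells with ER-alpha and UAS-driven beta-lactamase reporter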)
[5] = target: Estrogen receptor (Homo sapiens) (UniProt P03372); assay: qHTS assay to identify small molecule agonists of the estrogen receptor alpha (ER-alpha) signaling pathway using the BG1 cell line (AID 743079); note: nearly all actives have a fitted effect of over 20% in size; note: potency is the fitted concentration of half-maximal effect
[6] = qHTS assay to identify small molecule antagonists of the estrogen receptor alpha (ER-alpha) signaling pathway using the BG1 cell line - cell viability counter screen (AID 743081);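 note: compound given together with 17beta-estradiol as the ER stimulus; series mostly up to about 70 µM; nearly all actives have a fitted effect of over 45% in size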
Aromatase (Homo sapiens) = Aromatase (Homo sapiens) (UniProt P11511); assay: qHTS assay to identify aromatase inhibitors (AID 743083); note: nearly all actives have a fitted effect of over 55% in size; note: potency is the fitted concentration of half-maximal effect
[7] = qHTS assay to identify small molecule antagonists of the estrogen receptor alpha (ER-alpha) signaling pathway - cell viability counter screen (AID 743074; calls by dose curve;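 note: HEK293 cells carrying ER-alpha-UAS-bla reporter stimulated with 17beta-estradiol; nearly all actives have a fitted effect of over 45% in size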)
[8] = qHTS assay to identify small molecule antagonists of the estrogen receptor alpha (ER-alpha) signaling pathway using the BG1 cell line (AID 743080; calls by dose curve;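 note: BG1 cells stimulated with 17beta-estradiol alongside compound; series mostly up to about 70 µM; nearly all actives have a fitted effect of over 25% in size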)
Method in brief: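 Readout is ONE-Glo luminescence, taken 30 min at room temperature after reagent addition, preceded by a CellTiter-Fluor viability read; BG1-Luc-4E2 cells had received compound and 17beta-estradiol for 21.5 h at 37 C.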

Estrogen receptor (Homo sapiens), sequence (P03372 whole entry, looked up): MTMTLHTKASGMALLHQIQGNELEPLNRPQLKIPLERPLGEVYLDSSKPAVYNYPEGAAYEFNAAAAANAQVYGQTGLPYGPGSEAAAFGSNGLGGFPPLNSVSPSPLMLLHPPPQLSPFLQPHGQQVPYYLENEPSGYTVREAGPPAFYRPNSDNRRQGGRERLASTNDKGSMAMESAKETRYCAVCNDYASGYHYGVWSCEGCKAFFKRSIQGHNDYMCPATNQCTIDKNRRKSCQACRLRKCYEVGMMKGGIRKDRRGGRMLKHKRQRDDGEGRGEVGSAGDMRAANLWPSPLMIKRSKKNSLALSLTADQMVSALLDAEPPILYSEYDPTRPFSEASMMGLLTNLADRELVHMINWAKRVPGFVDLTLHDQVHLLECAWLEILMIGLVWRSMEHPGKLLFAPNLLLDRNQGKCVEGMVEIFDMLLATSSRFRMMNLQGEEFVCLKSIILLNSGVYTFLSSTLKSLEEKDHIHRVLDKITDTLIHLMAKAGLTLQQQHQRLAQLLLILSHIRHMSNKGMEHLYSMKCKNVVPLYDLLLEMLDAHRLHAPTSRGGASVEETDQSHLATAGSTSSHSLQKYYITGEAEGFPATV
Aromatase (Homo sapiens), sequence (P11511 whole entry, looked up): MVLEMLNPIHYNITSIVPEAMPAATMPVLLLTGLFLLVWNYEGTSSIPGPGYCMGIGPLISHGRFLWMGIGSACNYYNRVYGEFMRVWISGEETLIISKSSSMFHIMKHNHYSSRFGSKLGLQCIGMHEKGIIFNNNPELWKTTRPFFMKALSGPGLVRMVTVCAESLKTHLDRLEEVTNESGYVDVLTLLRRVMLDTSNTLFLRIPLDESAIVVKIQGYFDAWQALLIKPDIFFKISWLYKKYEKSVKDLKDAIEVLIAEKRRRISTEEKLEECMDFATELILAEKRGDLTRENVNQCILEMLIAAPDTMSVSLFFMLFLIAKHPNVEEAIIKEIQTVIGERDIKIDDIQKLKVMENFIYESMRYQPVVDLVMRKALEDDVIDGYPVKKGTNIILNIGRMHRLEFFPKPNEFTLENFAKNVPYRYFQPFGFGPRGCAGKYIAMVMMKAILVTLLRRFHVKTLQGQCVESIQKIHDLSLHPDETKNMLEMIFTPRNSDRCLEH

Row | Compound | Potency [1] | Potency [2] | Potency [3] | Potency [4] | Potency [5] | outcome [6] | Potency (Aromatase (Homo sapiens)) | outcome [7] | Potency [8]
1 | CC1=CC(C)C(C=O)C(C)C1 (stereo unspecified) | inactive | inactive | inactive | inactive | inactive | inactive | inactive | – | –
2 | CSc1ccc(C=O)cc1 | inactive | inactive | – | – | – | inactive | inactive | inactive | –
3 | Nc1ccc2cc(S(=O)(=O)O)ccc2c1 | inactive | inactive | inactive | inactive | inactive | inactive | inactive | inactive | inactive
4 | C=CC(=O)N1CCOCC1 | inactive | inactive | – | – | – | inactive | inactive | inactive | –
5 | CCCCCCCCN(C)CCCCCCCC | inactive | inactive | inactive | inactive | inactive | inactive | inactive | inactive | inactive
6 | OCC(O)[C@@H](O)[C@H](O)[C@H](O)CO[C@H]1O[C@H](CO)[C@@H](O)[C@H](O)[C@H]1O (stereo partly specified) | inactive | inactive | – | – | – | inactive | inactive | inactive | –
7 | C=C(C)[C@H]1CC=C(C)CC1 | inactive | – | inactive | inactive | inactive | inactive | inactive | inactive | inactive
8 | OC/C=C/c1ccccc1 | inactive | inactive | – | – | – | inactive | inactive | inactive | –
9 | C=C(C)C(=O)NCCC[N+](C)(C)C | inactive | inactive | inactive | inactive | inactive | inactive | inactive | – | inactive
10 | C[N+](C)(C)CC[N+]1(C)Cc2c(Cl)c(Cl)c(Cl)c(Cl)c2C1 | inactive | inactive | inactive | inactive | inactive | inactive | inactive | inactive | inactive
11 | Cc1nccn1CC1CCc2c(c3ccccc3n2C)C1=O (stereo unspecified) | inactive | inactive | inactive | inactive | inactive | inactive | inactive | inactive | inactive
12 | O=S(=O)(c1cccc2cnccc12)N1CCCNCC1 | inactive | inactive | inactive | inactive | – | inactive | 13.3 µM (active) | inactive | –
13 | CCC(=O)Nc1cccc(N)c1 | inactive | – | inactive | inactive | inactive | inactive | inactive | inactive | inactive
14 | COc1cccc(OC)c1 | inactive | inactive | – | – | – | inactive | inactive | inactive | –
15 | COCCOC(=O)CC#N | inactive | inactive | inactive | inactive | inactive | inactive | inactive | inactive | inactive
16 | CC(=O)CCc1ccc(O)cc1 | inactive | inactive | inactive | inactive | inactive | inactive | inactive | inactive | inactive
17 | CC(C)=CC(=O)O | inactive | inactive | inactive | inactive | 54.5 µM (active) | inactive | inactive | inactive | inactive
18 | CCOC(=O)Nc1ccc2c(c1)N(C(=O)CCN1CCOCC1)c1ccccc1S2 | inactive | inactive | inactive | inactive | inactive | inactive | inactive | inactive | –
19 | CCO[Si](CCCN=C=O)(OCC)OCC | inactive | inactive | inactive | inactive | inactive | inactive | inactive | – | inactive
20 | OCCN1C[C@H](O)[C@@H](O)[C@H](O)[C@H]1CO | inactive | inactive | inactive | inactive | inactive | inactive | inactive | inactive | inactive
21 | CC(=O)OC(C)(C)C | inactive | inactive | inactive | inactive | inactive | inactive | inactive | inactive | inactive
22 | CCCCCCCCC=O | inactive | inactive | – | – | inactive | inactive | – | inactive | –
23 | CCCC(=O)O[C@]1(C(=O)CCl)[C@@H](C)C[C@H]2[C@@H]3CCC4=CC(=O)C=C[C@]4(C)[C@@]3(F)C(=O)C[C@@]21C | inactive | inactive | – | inactive | inactive | – | inactive | inactive | –
24 | COc1ccc(N=[N+]([O-])c2ccc(OC)cc2)cc1 | inactive | inactive | – | inactive | 0.0679 µM (active) | inactive | inactive | inactive | –
25 | CCCCC=O | inactive | inactive | – | – | – | inactive | – | inactive | –
26 | NS(=O)(=O)c1cc(C2(O)NC(=O)c3ccccc32)ccc1Cl (stereo unspecified) | inactive | inactive | – | – | – | inactive | inactive | inactive | –
27 | Fc1ccccc1-c1ccccc1 | inactive | inactive | inactive | inactive | inactive | inactive | inactive | inactive | inactive
